Reference: the supplement of paper PMC9694430
Several values for one entry are separate records, joined by “and”; a condition that tells them apart may be missing. Identical values can stand only once.

How the values were obtained:
Test in all cases: thermal shift delta Tm vs DMSO control; higher = stronger stabilization (binding)
Conditions in all cases: 12.5 µM; protein concentration 2 µM
[1] = test system: LOC_OS01G01410-cb001
In short: (§1)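 Rice kinase domain constructs were expressed in E. coli, purified, and tested by differential scanning fluorimetry with compound added in DMSO. Each well of a 96-well plate held 19.5 μl of 2 μM kinase in 100 mM potassium phosphate pH 7.5, 150 mM NaCl, 10% glycerol and 5 × SYPRO Orange, and fluorescence was read from 25°C to 95°C at 0.05°C/s. The melting temperature shift is the mean of triplicates, taken against protein with DMSO alone after Boltzmann fitting.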

[2] = test system: LOC_OS01G02750-cb003
In short: as §1

[3] = test system: LOC_OS01G10900-cb004
In short: as §1

[4] = test system: LOC_OS01G13800-cb001
In short: as §1

[5] = test system: LOC_OS01G14860-cb001
In short: as §1

[6] = test system: LOC_OS01G21960-cb002
In short: as §1

[7] = test system: LOC_OS01G39600-cb002
In short: as §1

[8] = test system: LOC_OS01G48390-cb002
In short: as §1

[9] = test system: LOC_OS01G51400-cb002
In short: as §1

[10] = test system: T1, LOC_OS01G52050-cb004
T1 sequence (whole entry): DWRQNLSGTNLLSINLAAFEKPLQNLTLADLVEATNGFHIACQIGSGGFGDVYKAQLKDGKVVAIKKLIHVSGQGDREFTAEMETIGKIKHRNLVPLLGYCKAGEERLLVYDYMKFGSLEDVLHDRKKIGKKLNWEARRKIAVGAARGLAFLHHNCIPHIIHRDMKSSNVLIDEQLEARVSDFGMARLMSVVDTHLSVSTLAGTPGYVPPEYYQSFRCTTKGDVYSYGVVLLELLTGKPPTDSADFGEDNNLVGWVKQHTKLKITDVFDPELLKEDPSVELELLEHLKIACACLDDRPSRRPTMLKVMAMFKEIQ
In short: as §1

Compound: Cn1ncc(Cl)c1-c1cc(C(=O)N[C@H](CN)Cc2ccc(F)c(F)c2)oc1Cl
- thermal shift delta Tm [1]: -0.41 °C
- thermal shift delta Tm [2]: 1.78 °C
- thermal shift delta Tm [3]: -0.33 °C
- thermal shift delta Tm [4]: 1.08 °C
- thermal shift delta Tm [5]: 0.15 °C
- thermal shift delta Tm [6]: 1.66 °C
- thermal shift delta Tm [7]: -0.06 °C
- thermal shift delta Tm [8]: 1 °C
- thermal shift delta Tm [9]: 0.44 °C
- thermal shift delta Tm [10]: 1.06 °C

Compound: O=C(Nc1cccc(Nc2ncc(Br)c(NCCc3cnc[nH]3)n2)c1)N1CCCC1
- thermal shift delta Tm [1]: 5.28 °C
- thermal shift delta Tm [2]: 2.32 °C
- thermal shift delta Tm [3]: 0.86 °C
- thermal shift delta Tm [4]: 0.31 °C
- thermal shift delta Tm [5]: 4.24 °C
- thermal shift delta Tm [6]: 3.16 °C
- thermal shift delta Tm [7]: 7.21 °C
- thermal shift delta Tm [8]: 4.8 °C
- thermal shift delta Tm [9]: 1.21 °C
- thermal shift delta Tm [10]: 11.9 °C

Compound: COc1cc(Nc2ncc(F)c(Nc3ccc4c(n3)NC(=O)C(C)(C)O4)n2)cc(OC)c1OC [R406 (free base)]
- thermal shift delta Tm [1]: 0.61 °C
- thermal shift delta Tm [2]: 1.68 °C
- thermal shift delta Tm [3]: 0.13 °C
- thermal shift delta Tm [4]: 0.48 °C
- thermal shift delta Tm [5]: 5.16 °C
- thermal shift delta Tm [6]: 4.15 °C
- thermal shift delta Tm [7]: 5.87 °C
- thermal shift delta Tm [8]: 0.31 °C
- thermal shift delta Tm [9]: 0.55 °C
- thermal shift delta Tm [10]: 8.56 °C

Compound: Cc1cccc(CC(=O)N2CCc3c2ccc(-c2cn(C)c4ncnc(N)c24)c3F)n1
- thermal shift delta Tm [1]: 1.17 °C
- thermal shift delta Tm [2]: 6.31 °C
- thermal shift delta Tm [3]: 2.32 °C
- thermal shift delta Tm [4]: -0.12 °C
- thermal shift delta Tm [5]: 0.28 °C
- thermal shift delta Tm [6]: 0.3 °C
- thermal shift delta Tm [7]: 0.17 °C
- thermal shift delta Tm [8]: -0.13 °C
- thermal shift delta Tm [9]: 0.48 °C
- thermal shift delta Tm [10]: 1.35 °C

Compound: O=c1cc(N2CCOCC2)oc2c(-c3cccc4c3sc3ccccc34)cccc12
- thermal shift delta Tm [1]: -0.61 °C
- thermal shift delta Tm [2]: -1.71 °C
- thermal shift delta Tm [3]: 3.77 °C
- thermal shift delta Tm [4]: -1.29 °C
- thermal shift delta Tm [5]: 0.08 °C
- thermal shift delta Tm [6]: -0.64 °C
- thermal shift delta Tm [7]: -1.62 °C
- thermal shift delta Tm [8]: -0.49 °C
- thermal shift delta Tm [9]: -1.28 °C
- thermal shift delta Tm [10]: -0.72 °C

Compound: CCCCCCCCCC(=O)CC(O)S(=O)(=O)O (stereo not given) [Sodium Houttuyfonate]
- thermal shift delta Tm [1]: 0.56 °C
- thermal shift delta Tm [2]: -0.18 °C
- thermal shift delta Tm [3]: 3.08 °C
- thermal shift delta Tm [4]: 0.69 °C
- thermal shift delta Tm [5]: 0.44 °C
- thermal shift delta Tm [6]: 0.8 °C
- thermal shift delta Tm [7]: -0.35 °C
- thermal shift delta Tm [8]: 0.2 °C
- thermal shift delta Tm [9]: 0.12 °C
- thermal shift delta Tm [10]: 0.07 °C

Compound: COc1ccc(Cl)cc1NC(=O)Nc1cc(C)nc2ccccc12
- thermal shift delta Tm [1]: 0.77 °C
- thermal shift delta Tm [2]: 3.02 °C
- thermal shift delta Tm [3]: 0.18 °C
- thermal shift delta Tm [4]: 0.68 °C
- thermal shift delta Tm [5]: 0.5 °C
- thermal shift delta Tm [6]: 1.37 °C
- thermal shift delta Tm [7]: -1.53 °C
- thermal shift delta Tm [8]: 5.48 °C
- thermal shift delta Tm [9]: 1.15 °C
- thermal shift delta Tm [10]: 1.3 °C

Compound: C#Cc1cccc(Nc2ncnc3cc(OC)c(OCCCCCCC(=O)NO)cc23)c1
- thermal shift delta Tm [1]: 0.66 °C
- thermal shift delta Tm [2]: 0.59 °C
- thermal shift delta Tm [3]: 0.97 °C
- thermal shift delta Tm [4]: 0.44 °C
- thermal shift delta Tm [5]: 0.54 °C
- thermal shift delta Tm [6]: 0.53 °C
- thermal shift delta Tm [7]: 1.06 °C
- thermal shift delta Tm [8]: 1.12 °C
- thermal shift delta Tm [9]: 0.13 °C
- thermal shift delta Tm [10]: 0.41 °C

Compound: CONC(=O)c1ccccc1Nc1cc(Nc2cc(C)nn2C(C)C)ncc1Cl
- thermal shift delta Tm [1]: 0.19 °C
- thermal shift delta Tm [2]: 1.48 °C
- thermal shift delta Tm [3]: 0.57 °C
- thermal shift delta Tm [4]: -0.17 °C
- thermal shift delta Tm [5]: 0.66 °C
- thermal shift delta Tm [6]: 0.75 °C
- thermal shift delta Tm [7]: 4.21 °C
- thermal shift delta Tm [8]: 1.49 °C
- thermal shift delta Tm [9]: 0.4 °C
- thermal shift delta Tm [10]: 3.96 °C

Compound: Cc1ccc(NC(=O)c2cccc(C(C)(C)C#N)c2)cc1Nc1ccc2ncn(C)c(=O)c2c1
- thermal shift delta Tm [1]: 0.91 °C
- thermal shift delta Tm [2]: 0.97 °C
- thermal shift delta Tm [3]: 0.69 °C
- thermal shift delta Tm [4]: 0.2 °C
- thermal shift delta Tm [5]: 0.47 °C
- thermal shift delta Tm [6]: 0.52 °C
- thermal shift delta Tm [7]: 0.04 °C
- thermal shift delta Tm [8]: 1.13 °C
- thermal shift delta Tm [9]: 0.61 °C
- thermal shift delta Tm [10]: 0.4 °C

Compound: Cc1cnc(-c2cnc(NCCNc3ccc(C#N)cn3)nc2-c2ccc(Cl)cc2Cl)[nH]1
- thermal shift delta Tm [1]: 0.25 °C and -0.35 °C
- thermal shift delta Tm [2]: 1.32 °C and 0.93 °C
- thermal shift delta Tm [3]: 0.52 °C and -0.13 °C
- thermal shift delta Tm [4]: 0.39 °C and 0.37 °C
- thermal shift delta Tm [5]: 7.39 °C and 7.4 °C
- thermal shift delta Tm [6]: 1.7 °C and 1.69 °C
- thermal shift delta Tm [7]: 0.07 °C and 1.56 °C
- thermal shift delta Tm [8]: 0.47 °C and 0.64 °C
- thermal shift delta Tm [9]: 0.25 °C and 0.6 °C
- thermal shift delta Tm [10]: 0.73 °C and 0.53 °C

Compound: COc1ccc(C(=O)Nc2sc3c(c2C(N)=O)CCCC3)cc1OC
- thermal shift delta Tm [1]: 0.61 °C
- thermal shift delta Tm [2]: 0.58 °C
- thermal shift delta Tm [3]: 0.36 °C
- thermal shift delta Tm [4]: 0.6 °C
- thermal shift delta Tm [5]: 0.19 °C
- thermal shift delta Tm [6]: 0.49 °C
- thermal shift delta Tm [7]: 0.46 °C
- thermal shift delta Tm [8]: 0.85 °C
- thermal shift delta Tm [9]: 0.45 °C
- thermal shift delta Tm [10]: 1.28 °C

Compound: COc1cc2c(Nc3ccc(NC(=O)c4ccccc4)cc3)ncnc2cc1OCCCN1CCOCC1
- thermal shift delta Tm [1]: 2.69 °C
- thermal shift delta Tm [2]: 0.98 °C
- thermal shift delta Tm [3]: -0.03 °C
- thermal shift delta Tm [4]: 0.65 °C
- thermal shift delta Tm [5]: 0.52 °C
- thermal shift delta Tm [6]: 0.26 °C
- thermal shift delta Tm [7]: 1.98 °C
- thermal shift delta Tm [8]: 0.89 °C
- thermal shift delta Tm [9]: 0.34 °C
- thermal shift delta Tm [10]: 0.94 °C

Compound: COc1nccc(-c2c(-c3ccc(F)cc3)ncn2C2CCC(O)CC2)n1 (stereo not given)
- thermal shift delta Tm [1]: -0.16 °C
- thermal shift delta Tm [2]: 1.24 °C
- thermal shift delta Tm [3]: -0.06 °C
- thermal shift delta Tm [4]: 0.22 °C
- thermal shift delta Tm [5]: -0.06 °C
- thermal shift delta Tm [6]: 0.69 °C
- thermal shift delta Tm [7]: -0.45 °C
- thermal shift delta Tm [8]: 0.16 °C
- thermal shift delta Tm [9]: 0.24 °C
- thermal shift delta Tm [10]: 0.27 °C

Compound: O=c1cc(-c2ccccc2)oc2c(O)c(O)ccc12 [7,8-Dihydroxyflavone]
- thermal shift delta Tm [1]: 2.01 °C
- thermal shift delta Tm [2]: 2.3 °C
- thermal shift delta Tm [3]: 0.12 °C
- thermal shift delta Tm [4]: 2.97 °C
- thermal shift delta Tm [5]: 3.88 °C
- thermal shift delta Tm [6]: 3.56 °C
- thermal shift delta Tm [7]: 0.49 °C
- thermal shift delta Tm [8]: 1.55 °C
- thermal shift delta Tm [9]: 0.69 °C
- thermal shift delta Tm [10]: 1.44 °C

Compound: COc1cc2c(N3CCN(C(=O)Nc4ccc(OC(C)C)cc4)CC3)ncnc2cc1OCCCN1CCCCC1 [Tandutinib (MLN518)]
- thermal shift delta Tm [1]: 0.23 °C
- thermal shift delta Tm [2]: 1.12 °C
- thermal shift delta Tm [3]: 0.43 °C
- thermal shift delta Tm [4]: 0.92 °C
- thermal shift delta Tm [5]: 0.05 °C
- thermal shift delta Tm [6]: 0.83 °C
- thermal shift delta Tm [7]: 0.57 °C
- thermal shift delta Tm [8]: -0.07 °C
- thermal shift delta Tm [9]: 0.02 °C
- thermal shift delta Tm [10]: 0.86 °C

Compound: c1cn2cc(-c3ccc4cn[nH]c4c3)nc(Nc3ccc(N4CCOCC4)cc3)c2n1 [Entospletinib (GS-9973)]
- thermal shift delta Tm [1]: 2.35 °C
- thermal shift delta Tm [2]: 3.16 °C
- thermal shift delta Tm [3]: 0.19 °C
- thermal shift delta Tm [4]: -0.33 °C
- thermal shift delta Tm [5]: 1.77 °C
- thermal shift delta Tm [6]: 1.76 °C
- thermal shift delta Tm [7]: 4.22 °C
- thermal shift delta Tm [8]: 0.98 °C
- thermal shift delta Tm [9]: -0.11 °C
- thermal shift delta Tm [10]: 3.88 °C

Compound: CC(=O)Nc1nc(C)c(-c2ccc(Cl)c(S(=O)(=O)NCCO)c2)s1
- thermal shift delta Tm [1]: 0.98 °C
- thermal shift delta Tm [2]: 1.63 °C
- thermal shift delta Tm [3]: 1.52 °C
- thermal shift delta Tm [4]: 0.63 °C
- thermal shift delta Tm [5]: 0.16 °C
- thermal shift delta Tm [6]: 1.07 °C
- thermal shift delta Tm [7]: -0.18 °C
- thermal shift delta Tm [8]: 0.24 °C
- thermal shift delta Tm [9]: 0.16 °C
- thermal shift delta Tm [10]: 0.93 °C

Compound: Cn1cc(-c2ccc3c(c2)CCN3C(=O)Cc2cccc(C(F)(F)F)c2)c2c(N)ncnc21
- thermal shift delta Tm [1]: 1.18 °C
- thermal shift delta Tm [2]: 3.93 °C
- thermal shift delta Tm [3]: 2.83 °C
- thermal shift delta Tm [4]: -0.12 °C
- thermal shift delta Tm [5]: 0.47 °C
- thermal shift delta Tm [6]: 0.33 °C
- thermal shift delta Tm [7]: 0.17 °C
- thermal shift delta Tm [8]: 0.89 °C
- thermal shift delta Tm [9]: -0.22 °C
- thermal shift delta Tm [10]: 2.35 °C

Compound: COc1ccc([C@@H]2OC[C@H]3[C@@H]2CO[C@@H]3c2ccc(O[C@@H]3O[C@H](CO)[C@@H](O)[C@H](O)[C@H]3O)c(OC)c2)cc1OC [Forsythin]
- thermal shift delta Tm [1]: 0.23 °C
- thermal shift delta Tm [2]: 1.02 °C
- thermal shift delta Tm [3]: 0.51 °C
- thermal shift delta Tm [4]: -0.29 °C
- thermal shift delta Tm [5]: 0.27 °C
- thermal shift delta Tm [6]: 0.16 °C
- thermal shift delta Tm [7]: -0.84 °C
- thermal shift delta Tm [8]: 0.13 °C
- thermal shift delta Tm [9]: 0.31 °C
- thermal shift delta Tm [10]: 1.57 °C

Compound: O=C(O)[C@]1(Cc2cccc(Nc3nccs3)n2)CC[C@@H](Oc2cccc(Cl)c2F)CC1
- thermal shift delta Tm [1]: 1.81 °C
- thermal shift delta Tm [2]: 1.68 °C
- thermal shift delta Tm [3]: 3.48 °C
- thermal shift delta Tm [4]: -1.25 °C
- thermal shift delta Tm [5]: 5.16 °C
- thermal shift delta Tm [6]: 1 °C
- thermal shift delta Tm [7]: 2.55 °C
- thermal shift delta Tm [8]: 3.01 °C
- thermal shift delta Tm [9]: -0.7 °C
- thermal shift delta Tm [10]: 13.5 °C
